This excerpt belongs to a sample that is enriched for hits.
Methyltransferases – Primary Screen for Target Class Profiling of Small Molecule Inhibitors of Methyltransferases; purified enzyme, MTase-Glo SAH luminescence; stronger effect = lower value; calls only at 40 µM; 25,000 compounds, 3.9% hits; call rule not given here
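Each enzyme was reacted with SAM and its substrate, with compounds tested once at 40 uM; SAH formed was read by MTase-Glo luminescence.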
Numbers without * were called inactive; i = inactive; + = active, no number; ! = not active in a repeat. % is set by controls: 0 for no effect and ±100 for the full control effect.

SMILES	Methyltransferases
CCOC(=O)c1ccc(NS(=O)(=O)c2ccc3[nH]c4c(c3c2)CCCC4)cc1	i
CC(C)CCn1c(=O)c2ccc(C(=O)NC(C)C)cc2n2c(=O)n(CC(=O)NC3CCCC3)nc12	i
CC(C)(C)c1cc(/C=C(\C#N)C(N)=S)cc(C(C)(C)C)c1O	+
COc1cc2nc(N3CCN(C(=O)c4ccco4)C4CCCCC43)nc(N)c2cc1OC (stereo unspecified)	+
CC(C)c1cccc(N2C(=O)c3ccccc3CC2(C)C(=O)NCc2ccccc2)c1 (stereo unspecified)	i
CC1CC(C)CN(S(=O)(=O)c2ccc3c(c2)oc(=O)n3CC(=O)N2CCCC2)C1 (stereo unspecified)	i
COc1ccccc1CNC(=O)C1c2c(n(C)c3ccccc23)SCC(=O)N1Cc1cccs1 (stereo unspecified)	i
Cn1c(=O)c(-c2c(Cl)cccc2Cl)cc2cnc(Nc3cccc(C(=O)O)c3)nc21	i
Cc1c(C)c(NCC(=O)N(C)C2CCN(Cc3ccc(C(N)=O)cc3)CC2)c(C)c(C)c1N	i
CCc1ccc(S(=O)(=O)N2CCC(C3CCN(C(C)=O)CC3)C2)cc1 (stereo unspecified)	i
CCCC1c2cccn2CCN1C(=O)Nc1cc(Cl)ccc1OC (stereo unspecified)	i
O=C(Nc1ccc(Cl)cc1)c1nc(Nc2ccccc2)c2ccccc2n1	i
Cc1cccc(N2CCN(C(=O)c3ccc4c(=O)[nH]c5c(C(=O)NC(C)C)sc(=S)n5c4c3)CC2)c1C	+
Cc1cc(C)cc(NS(=O)(=O)c2ccc3[nH]c4c(c3c2)CCCC4)c1	i
CCOC(=O)c1cc2n(n1)CC(C)(C(=O)NCc1ccccc1)N(CCc1ccc(SC)cc1)C2=O (stereo unspecified)	i
CC(C)CCNc1nc2c(-c3ccc(Cl)cc3)nnn2c2ccccc12	i
COc1cc2nc(-c3ccc(N4CCN(C)CC4)cc3)nc(NCCN3CCOCC3)c2cc1OC	i
CCOc1cc2ncc(C#N)c(Nc3ccc(F)c(Cl)c3)c2cc1NC(=O)/C=C/CN(C)C	+
CCCC1c2ccc(C)n2CCN1C(=O)Nc1ccc(Br)c(C)c1 (stereo unspecified)	i
CCOC(=O)c1cc2n(n1)CC(C)(C(=O)NC1CCCCCC1)N(Cc1ccc(F)cc1)C2=O (stereo unspecified)	i
CNC(=O)[C@H]1O[C@@H](n2cnc3c(NCc4ccc(N)c(I)c4)ncnc32)[C@H](O)[C@@H]1O	i
COc1ccc(OC)c2c1cc1n2CC(C)(C(=O)NC2CCCCCC2)N(Cc2cccs2)C1=O (stereo unspecified)	i
CCCn1c(=O)c2ccc(C(=O)NC3CCCC3)cc2n2c(=O)n(CC(=O)NCc3ccc(C)cc3)nc12	i
CCC1c2ccc(C)n2CCN1C(=O)Nc1cccc2c1CCCC2 (stereo unspecified)	i
CN1C(=O)c2cc(C(=O)NC3CCCC3)nn2CC1(C)C(=O)NCc1ccc(F)cc1 (stereo unspecified)	i
SMILES	Methyltransferases
CCCc1cc2c(N3CCN(C4=NCC(C)(C)S4)CC3)ncnc2s1	+
CN1CCN(c2ncnc3c2CN(C2CCCCC2)C(=O)CN3C)CC1	i
COC(=O)c1ccc(NC(=O)N2Cc3c(sc4c3CCCC4)-n3cccc3C2c2cccc(F)c2)cc1 (stereo unspecified)	i
CCN1C(=O)c2cc(C(=O)N3CCC(N4CCCCC4)CC3)nn2CC1(C)C(=O)NC1CCCC1 (stereo unspecified)	i
CCn1c2ccccc2c2cc(Nc3ccnc(NCCCN4CCOCC4)n3)ccc21	+
CCCCNc1ccc(-c2ccc(CN3CCOCC3)cn2)c(NC2CCC(O)CC2)c1 (stereo unspecified)	i
Cc1ccc(S(=O)(=O)NCCN2CCN(S(=O)(=O)c3ccc(C)cc3)CC2)cc1	i
Cc1cc2c(cc1CC(=O)c1sccc1S(=O)(=O)Nc1onc(C)c1Cl)OCO2	+!
COc1ccc2cc3n(c2c1)CC(C)(C(=O)NC1CCCCCC1)N(Cc1cccs1)C3=O (stereo unspecified)	i
C=Cc1ccc(CSc2nnc3n(CCC)c(=O)c4cc(F)ccc4n23)cc1	i
CCOC(=O)c1cc2n(n1)CC(C)(C(=O)NC1CCC(C)CC1)N(Cc1ccc(OCC)cc1)C2=O (stereo unspecified)	i
CC(NC(=O)Cn1ccc2cc(S(=O)(=O)N3CCCCC3)ccc21)c1ccccc1 (stereo unspecified)	i
CCOC(=O)c1cc2n(n1)CC(C)(C(=O)NC1CCCC1)N(c1cccc(Cl)c1)C2=O (stereo unspecified)	i
CCCn1c(=O)c2cc(Cl)ccc2n2c(=O)n(Cc3ccc(F)cc3)nc12	i
Cc1ccc(NS(=O)(=O)c2cc3c(cc2Cl)n(C)c(=O)n3C)cc1	i
CCN1C(=O)c2ccccc2C1Nc1ccc(OCCN2CCCCC2)cc1 (stereo unspecified)	+
Cn1cc(-c2ccc3c(c2)CCN3C(=O)Cc2cccc(C(F)(F)F)c2)c2c(N)ncnc21	i
CC1CCN(S(=O)(=O)c2ccc3c(ccn3CCC(=O)N3CCN(c4ccccc4)CC3)c2)CC1	i

Compound activity as filed in PubChem BioAssay.
